# Reference: PubChem BioAssay (NCI)
# About 83,000 compounds went through this panel and 20% of them were active in at least one assay; those are over-represented in the sample as a whole.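 Percent growth is the endpoint: 0 to 100 indicates growth inhibition (40 means 60% inhibition), 0 means no net growth, and negative values indicate cell death.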 A number with no mark means an inactive call. The source made the active and inactive calls. Rule for the calls: active = growth percent below 10; inactive = the rest.
# How the values were obtained:
# Assay in all cases: NCI-60 one-dose screen, 48 h (100 = growth as untreated, 0 = no growth, -100 = all killed)
# Settings in all cases: 10 µM unless noted
# [1] = system: NCI-H23 lung
# [2] = system: NCI-H226 lung
# [3] = system: NCI-H322M lung
# [4] = system: HOP-62 NSCLC
# [5] = system: NCI-H460 lung
# [6] = system: HOP-92 NSCLC
# [7] = system: NCI-H522 lung
# [8] = system: 786-0 renal
# [9] = system: COLO 205 colon
# [10] = system: DU-145 prostate
# [11] = system: K-562 leukemia
# [12] = system: MALME-3M melanoma
# [13] = system: MDA-MB-231 breast
# [14] = system: RXF 393 renal
# [15] = system: SF-268 CNS
# [16] = system: SF-295 CNS
# [17] = system: SF-539 CNS
# [18] = system: UACC-257 melanoma
# [19] = system: M14 melanoma
# [20] = system: A549/ATCC NSCLC
SMILES,growth [1],growth [2],growth [3],growth [4],growth [5],growth [6],growth [7],growth [8],growth [9],growth [10],growth [11],growth [12],growth [13],growth [14],growth [15],growth [16],growth [17],growth [18],growth [19],growth [20]
c1ccc2c(NCCCN3CCN(CCCNc4c5ccccc5nc5ccccc45)CC3)c3ccccc3nc2c1,-86.2% [100 µM] (active),-26.2% [100 µM] (active),-33.2% [100 µM] (active),-32.5% [100 µM] (active),-19.5% [100 µM] (active),-26.4% [100 µM] (active),-72.1% [100 µM] (active),-28.5% [100 µM] (active),-52.6% [100 µM] (active),-63.4% [100 µM] (active),-10.1% [100 µM] (active),-69.7% [100 µM] (active),-40.3% [100 µM] (active),-90.3% [100 µM] (active),-34.9% [100 µM] (active),-48.1% [100 µM] (active),-79.2% [100 µM] (active),-36.4% [100 µM] (active),-81% [100 µM] (active),–
Cc1cc(CO)c(O)c(CO)c1,121%,115%,98.7%,107%,107%,96.4%,84.4%,107%,114%,115%,87.3%,104%,108%,112%,105%,109%,110%,95.8%,97.6%,–
O=C1NC(=O)C(c2ccccc2)O1 (stereo not given),102%,105%,98.9%,104%,109%,104%,90.2%,90.3%,108%,119%,92.6%,100%,122%,121%,115%,–,96.4%,98.8%,100%,–
Nc1ncnc(Nc2ccccc2)n1,101%,104%,104%,119%,107%,84.5%,99.4%,–,110%,120%,98.8%,124%,115%,118%,112%,113%,108%,108%,106%,104%
Cc1cccc2ccccc12,104%,97%,103%,102%,104%,100%,97.3%,97.9%,117%,114%,–,103%,101%,111%,102%,97.4%,89.8%,101%,97.7%,–
CCOc1ccc2c(c1)c(C)cc(C)[n+]2CC,43.5%,82.8%,83.2%,80.7%,109%,54.2%,46.1%,79.4%,65.5%,–,47.2%,101%,91.3%,96.3%,95.2%,54.3%,88.7%,76%,102%,–
COC1=C(OC)C(=O)C(SC/C=C(\C)CCCC(C)CCCC(C)CCCC(C)C)=CC1=O (stereo not given),14%,40.9%,67.4%,38.3%,2.16% (active),-13.1% (active),-6.14% (active),66%,94.4%,32%,8.26% (active),5.25% (active),15.5%,-0.159% (active),28.7%,16.5%,16.9%,13.6%,26.9%,–
O=C(O)c1ccc(OCc2ccccc2)cc1,95.5%,90.2%,93.5%,93%,108%,93.2%,92.4%,99.4%,104%,109%,108%,102%,92.7%,112%,106%,96.2%,97.5%,89.9%,103%,–
Cc1ccc(C)c(CN(C)C)c1O,102%,97.6%,108%,97.4%,102%,88.1%,111%,107%,113%,108%,119%,94.8%,109%,107%,104%,97.8%,96.5%,105%,105%,–
NC(=O)c1cc2c3ccccc3ccn2c1-c1ccccc1,18.7%,23.3%,46.3%,24.3%,0.187% (active),32.7%,53.1%,17.4%,-13.2% (active),5.57% (active),4.64% (active),86%,29.3%,25.5%,22%,4.09% (active),-19.7% (active),64.9%,11.3%,–
Cc1cc(Nc2ccc3c(c2)OCO3)c2cc3c(cc2n1)OCO3,46%,88%,57.5%,17.9%,6.21% (active),10.4%,-21.1% (active),18.9%,-21.3% (active),3.67% (active),36.8%,24.4%,32.3%,6.97% (active),37.9%,-62.6% (active),-15.5% (active),75.7%,-16.7% (active),–
CC(C)(CC(=O)O)CC(=O)O,100%,96.5%,96.7%,111%,102%,96.6%,98.5%,102%,119%,111%,107%,107%,95.5%,–,102%,110%,95%,113%,101%,–
CCC1CCC(C)NC1 (stereo not given),91.3%,93.4%,108%,101%,99.7%,87.3%,99.2%,102%,103%,107%,102%,102%,120%,107%,102%,92.1%,99.7%,96%,95.2%,–
CC(C)NC(=O)OCc1c(COC(=O)NC(C)C)c(-c2ccc(Cl)cc2)n2c1CCC2,36.5%,63%,62.8%,46.4%,24.6%,26.2%,51.2%,36.4%,57.2%,15%,58.4%,59.3%,65.8%,–,31%,20.8%,16.3%,88.8%,33.2%,–
O=C(O)C1CSC(c2ccccc2)N1 (stereo not given),95%,97%,–,89.5%,98.5%,111%,79.4%,112%,84.6%,105%,128%,98.8%,80.9%,106%,102%,99.8%,–,106%,95.6%,100%
N#CCCN1C(=O)CCC1C(=O)O (stereo not given),109%,113%,–,119%,107%,–,85%,107%,115%,114%,96.8%,114%,129%,115%,97.3%,101%,104%,93.4%,104%,103%
CC(C)=CCC[C@@H](C)[C@H]1CC[C@@]2(C)C3=C(CC[C@]12C)[C@@]1(C)CC[C@H](O)C(C)(C)[C@@H]1CC3,113%,104%,–,107%,107%,97.8%,95%,101%,110%,126%,91.2%,110%,112%,95.9%,117%,–,101%,121%,108%,–
CC(C)(C)NCCC(O)c1cc(C(F)(F)F)nc2c(C(F)(F)F)cccc12 (stereo not given),95.5%,75.2%,–,68.3%,44.4%,40.2%,76.2%,80.3%,97.7%,73.6%,64.5%,102%,55.1%,73.3%,71%,–,75.1%,90.1%,84.6%,57.5%

SMILES,growth [1],growth [2],growth [3],growth [4],growth [5],growth [6],growth [7],growth [8],growth [9],growth [10],growth [11],growth [12],growth [13],growth [14],growth [15],growth [16],growth [17],growth [18],growth [19],growth [20]
OCC1OC(n2ccc3c2ncn2ncnc32)C(O)C1O (stereo not given),35.8%,25.1%,–,37.3%,26.5%,-0.422% (active),82.7%,31.9%,35%,16.9%,18.4%,83.7%,40.9%,38.3%,47.4%,43.7%,34.3%,97.7%,51.3%,50.6%
COc1cc(-c2ccc(NC(=O)CC(C)=O)c(OC)c2)ccc1NC(=O)CC(C)=O,96%,91.4%,–,98%,109%,98.2%,95.5%,105%,115%,111%,98%,97.3%,101%,113%,107%,101%,97.6%,89.3%,104%,88.5%
C=CC(C)C(C)(C)O (stereo not given),108%,98.8%,–,102%,102%,–,94.4%,89.4%,110%,105%,94%,107%,103%,105%,95.3%,102%,105%,109%,102%,94.6%
O=C(OCc1ccccc1)n1nnc2ccccc21,115%,108%,–,110%,109%,116%,100%,98.7%,111%,112%,107%,–,96.6%,113%,104%,99.2%,105%,97.2%,98.7%,102%
COC1(OC)C2(Cl)C(Cl)=C(Cl)C1(Cl)C1COCC12 (stereo not given),109%,93.6%,–,96.5%,86.8%,105%,79.5%,104%,113%,102%,97.3%,110%,105%,103%,108%,102%,109%,63.3%,100%,64%
CCCC(OC(C)=O)c1ccc2c(c1)OCO2 (stereo not given),97.7%,99.4%,–,98.7%,106%,104%,103%,100%,107%,104%,99%,91.9%,113%,104%,102%,105%,105%,94.9%,102%,104%
O=c1cc(Cl)nc2ccccn12,98.8%,106%,–,103%,106%,94%,99.7%,108%,127%,110%,110%,117%,120%,106%,112%,106%,102%,107%,107%,107%
O=c1cc(C(F)(F)F)[nH]c(=S)[nH]1,103%,112%,–,100%,112%,126%,99.4%,104%,109%,109%,111%,96.6%,–,104%,121%,98.3%,96.5%,99.2%,108%,98.1%
O=C1NCC2CCCC1C2 (stereo not given),105%,104%,–,115%,120%,130%,90.3%,99.5%,119%,113%,106%,109%,102%,103%,103%,–,111%,81.7%,96.7%,97.6%
NC(=S)c1c(N)n(C2OC(CO)C(O)C2O)c2ncnc(N)c12 (stereo not given),-0.783% (active),14%,–,3.76% (active),-0.26% (active),–,-53.5% (active),-0.846% (active),-50.9% (active),4.75% (active),-17.2% (active),-53.4% (active),29.7%,-69.3% (active),-3.78% (active),-0.294% (active),-51.2% (active),-10.2% (active),-24.5% (active),5.46% (active)
Ic1cccs1,97.7%,107%,–,99%,108%,–,97.5%,105%,117%,107%,102%,94.6%,–,119%,99.3%,95.9%,101%,99.5%,104%,98%
CCC(=O)C1C(=O)c2ccccc2C1=O,101%,104%,–,99%,115%,85.8%,86.6%,107%,122%,113%,63.7%,96.8%,89.8%,120%,101%,96.9%,106%,110%,111%,113%
OC1Cc2ccccc2C1,90.2%,101%,–,95.7%,104%,68.7%,92.6%,98.7%,98.8%,103%,48.3%,95.2%,–,101%,102%,95.2%,97.1%,90.9%,94.9%,97.1%
C=C(c1ccc(N(C)C)cc1)c1ccc(N(C)C)cc1,16.2%,44.3%,–,23.1%,6.37% (active),–,-28.6% (active),34.6%,-4.63% (active),20.3%,5.61% (active),20.6%,–,-11% (active),31.2%,21%,-44.9% (active),52.3%,–,30.8%
N#C/C(=C\c1ccc(C#N)cc1)C(=O)c1ccccc1,86.8%,95.5%,–,103%,116%,86.3%,91.4%,94.2%,123%,107%,–,109%,104%,–,104%,107%,96.8%,97.7%,–,98.4%
COc1cccc(N=CNc2cccc(OC)c2)c1,98.3%,99.7%,–,103%,109%,93.5%,85.6%,98.8%,107%,107%,66%,–,91.9%,105%,105%,112%,98.3%,106%,104%,92.4%
CCCC(=O)CC(=O)c1ccccc1,96%,91.7%,–,92.8%,106%,95.6%,78.1%,103%,113%,106%,112%,107%,111%,93.6%,97.3%,97%,104%,80.9%,100%,97.9%
